Assay results as given in ChEMBL document CHEMBL3988442, “University of Dundee, Small-Polar-MMV Screening Library” (2021).

Experiments:
[1] = target: T1, Aspartate--tRNA(Asp/Asn) ligase (Mycobacterium tuberculosis (strain ATCC 25618 / H37Rv)) (UniProt P9WFW3); assay: Assay for Asp RNA synthetase-1 from Mycobacterium tuberculosis; type: functional; design: scale not given: direction of the effect not stated beside the values; details: 30 µM; note: in the data most compounds retested in dose-response had high values
T1 sequence (whole entry): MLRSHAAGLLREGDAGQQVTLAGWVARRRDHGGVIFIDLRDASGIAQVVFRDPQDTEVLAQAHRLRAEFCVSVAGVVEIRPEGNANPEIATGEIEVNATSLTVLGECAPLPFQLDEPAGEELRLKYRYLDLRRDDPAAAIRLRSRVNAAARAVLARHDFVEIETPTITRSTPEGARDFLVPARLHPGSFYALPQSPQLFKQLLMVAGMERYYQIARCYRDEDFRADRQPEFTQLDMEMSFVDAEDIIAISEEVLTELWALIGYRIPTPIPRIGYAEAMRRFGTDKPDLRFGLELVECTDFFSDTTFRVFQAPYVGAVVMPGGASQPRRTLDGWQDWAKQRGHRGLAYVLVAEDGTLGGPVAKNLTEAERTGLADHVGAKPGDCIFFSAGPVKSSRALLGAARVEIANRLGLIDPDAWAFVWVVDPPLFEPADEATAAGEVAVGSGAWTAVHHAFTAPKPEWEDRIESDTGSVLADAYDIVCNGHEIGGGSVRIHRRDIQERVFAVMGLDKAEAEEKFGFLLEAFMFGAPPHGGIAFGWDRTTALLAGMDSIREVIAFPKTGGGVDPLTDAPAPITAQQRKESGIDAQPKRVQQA

[2] = target: Shiga toxin 2 (Escherichia coli O157:H7) (UniProt P09385+P09386); assay: E. coli 0.157:H7 Shiga Toxin SOP - stx2 screening assay; type: functional; design: scale not given: direction of the effect not stated beside the values; details: 30 µM

| Compound | Percent Effect [1] | Percent Effect [2] |
| --- | --- | --- |
| CCC(=O)N1CCCC(c2cc(Nc3ncccn3)nc(C)n2)C1 (configuration not stated) | 1.35% | 12.4% |
| Cc1nn(-c2ccccc2)cc1C(=O)N1CCCN2CCCC2C1 (configuration not stated) | -6.57% | -22% |
| Cc1ncsc1C(=O)N(C)Cc1ccncc1 | -4.5% | 27.3% |
| CCn1cnnc1CNC(=O)N1CCN(c2cccc(OC)c2)CC1 | 0.152% | -10.2% |
| CN(C)C(=O)N1C[C@@H]2CCCO[C@@H]2[C@H](N(C)Cc2ccco2)C1 | -1.32% | -18.8% |
| Cc1cnn(CC2CCCN2Cc2cc(=O)n3ccccc3n2)c1 (configuration not stated) | 2.04% | 2.37% |
| Cc1cc(C)n(C2CN(Cc3noc(-c4ccccc4)n3)C2)n1 | 4.04% | -51.5% |
| Cc1cnn(CC2CN(Cc3nnc(C4CC4)o3)CCO2)c1 (configuration not stated) | -2.56% | 24.8% |
| Cc1ccccc1S(=O)(=O)NC(=O)CSc1ccc2c(c1)OCCO2 | -0.334% | -0.0455% |
| CCOc1ccccc1OC1CCN(C(=O)c2ccc(=O)[nH]n2)CC1 | -5.79% | 32.3% |
| O=C(NCc1cnc2n1CCN(Cc1ccsc1)CC2)C1CCC1 | 3.57% | 4.16% |
| CC(NC(=O)NCc1cc[nH]n1)c1ccc2c(c1)CCC(=O)N2 (configuration not stated) | -1.15% | -11.9% |
| CCc1n[nH]c(C2CN(CCc3ccncc3)CCO2)n1 (configuration not stated) | -1.5% | 11.6% |
| CO[C@H]1CCN(S(=O)(=O)c2cn(C)cn2)[C@H]1Cc1cccnc1 | -0.175% | -10.2% |
| O=C(Cc1ccc2c(c1)CCC2)NCCNc1ncccn1 | -1.71% | 7.96% |
| CCOc1ccc(Cl)c(C(=O)NCc2ccc(C(=O)NC)cc2)n1 | -2.66% | 13% |
| CN1CCN(Cc2cscn2)CC(C(=O)N(C)C)C1 (configuration not stated) | -6.57% | -14.6% |
| COc1cccc(S(=O)(=O)N2CCn3cnc(COCC4CC4)c3C2)c1 | 6.08% | 1.15% |

| Compound | Percent Effect [1] | Percent Effect [2] |
| --- | --- | --- |
| CCn1c(C)nnc1CN(C)C1CCN(Cc2nccn2C)C1 (configuration not stated) | 1.34% | -37.8% |
| COc1cc(C(=O)NC(CC(=O)O)c2cccs2)cc(Cl)c1OC (configuration not stated) | 3.71% | -19.3% |
| CCC1c2cccn2CCN1C(=O)c1ccc2nonc2c1 (configuration not stated) | 4.26% | -4.14% |
| O=C1CC[C@H]2[C@H](CCN2C(=O)C2CCOCC2)N1Cc1ccncc1 | -6.47% | -35.2% |
| O=C1CCSCC(C(=O)N2CCN(C3CCCCC3)CC2)N1 (configuration not stated) | -4.14% | -2.45% |
| Cc1nc(CN(C)C2CCN(Cc3sc(C)nc3C)C2)no1 (configuration not stated) | 0.197% | -0.768% |
| CS(=O)(=O)N1CCC(C(=O)NC(Cc2ccsc2)c2ccccn2)CC1 (configuration not stated) | -1.32% | 14.7% |
| O=C1CC(c2ccsc2)c2sc(C(=O)O)c(-c3ccccc3)c2N1 (configuration not stated) | 1.95% | 17.4% |
| COc1cc(C)ccc1OCCC(=O)N1CCCC1Cn1cccn1 (configuration not stated) | 2% | 12.8% |
| Cc1cc(-c2cnc(N3CCN(C)CC3)nc2-c2ccc(C)s2)on1 | -3.23% | -24.7% |
| CN(Cc1ccsc1)C(=O)Nc1ccc(S(=O)(=O)N(C)C)cc1 | 0.428% | -3.75% |
| CC(C)Cc1cc(C(=O)NCc2nnc[nH]2)[nH]n1 | 1.11% | 2.04% |
| Cc1[nH]ncc1CCCNC(=O)Nc1ccc(C#N)cc1 | 0.993% | -61.3% |
| O=C1COc2c(cccc2C(=O)N2CCCCC2Cn2cccn2)N1 (configuration not stated) | -0.721% | 27.1% |
| CC(=O)N1CCC(CN2CCN(Cc3nccn3C)C(C)C2)CC1 (configuration not stated) | 7.78% | 18.6% |
| Cc1nonc1CC(=O)N1C[C@@H]2CC[C@H](C1)N(Cc1ccccc1)C2=O | 1.39% | 2.88% |
| CCc1cc(C)c(C(=O)N2CCCC2CC(=O)c2cnn(C)c2)o1 (configuration not stated) | -2.02% | 19.9% |
| O=C(c1ccco1)N1C[C@H]2CCCN(Cc3cccs3)[C@H]2C1 | 6.24% | -1.93% |
